Values joined by “and” are separate entries in the source; they are usually repeats but may differ in a detail not shown here. Identical values can stand only once. Out of some 5,500 compounds screened, about 2,000 (36%) were called active. Another 18% or so got no clear call; they are omitted. Cut-off read from the data, not from the text of the source: active = normalized growth mostly below about 0.91 (no sharp cut-off); inconclusive = no clear call, values can overlap the other calls; inactive = mostly above about 0.92. Some of the results follow.
Experiment: chemical genetic growth profiling, strain panel (AID 1159580);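 note: tested at 20 µM; growth read once vehicle control cultures reached saturation at 30 °C; 1 = growth at the plate median or of vehicle wells; lower values mean less growth of the strain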
Details: growth OD

Measured: normalized growth

CCOC(=O)C1=C(C)NC(C)=C(C(=O)OC)C1c1cccc([N+](=O)[O-])c1 (stereo unspecified)
inactive: S. cerevisiae deletion strains, locus YJL187C, strain SWE1, hits give low values 1.01 | S. cerevisiae deletion strains, locus YJR043C, strain POL32, hits give low values 1.01 | S. cerevisiae deletion strains, locus YJR075W, strain HOC1, hits give low values 0.995 and 0.989 | S. cerevisiae deletion strains, locus YKL009W, strain mrt4, hits give low values 1.01 | S. cerevisiae deletion strains, locus YKL068W, hits give low values 0.996 | S. cerevisiae deletion strains, locus YKL085W, strain MDH1 (second series), hits give low values 0.997 | S. cerevisiae deletion strains, locus YKL085W, strain MDH1, hits give low values 0.997 | S. cerevisiae deletion strains, locus YKL160W, strain elf1, hits give low values 1.01 | S. cerevisiae deletion strains, locus YKL190W, strain CNB1, hits give low values 0.99 | S. cerevisiae deletion strains, locus YKR001C, strain vps1, hits give low values 1 | S. cerevisiae deletion strains, locus YKR026C, strain gcn3, hits give low values 0.999 | S. cerevisiae deletion strains, locus YKR091W, strain srl3, hits give low values 1 | S. cerevisiae deletion strains, locus YLL001W, strain dnm1, hits give low values 1.02 | S. cerevisiae deletion strains, locus YLL026W, hits give low values 1 | S. cerevisiae deletion strains, locus YLL041C, strain sdh2, hits give low values 1.02 | S. cerevisiae deletion strains, locus YLR027C, strain aat2, hits give low values 1.01 | S. cerevisiae deletion strains, locus YLR039C, strain RIC1, hits give low values 0.968 | S. cerevisiae deletion strains, locus YLR058C, strain SHM2, hits give low values 0.999 | S. cerevisiae deletion strains, locus YLR102C, strain apc9, hits give low values 1 | S. cerevisiae deletion strains, locus YLR221C, strain rsa3, hits give low values 1.01 | S. cerevisiae deletion strains, locus YLR258W, strain gsy2, hits give low values 1.01 | S. cerevisiae deletion strains, locus YLR262C, strain YPT6 (second series), hits give low values 0.959 | S. cerevisiae deletion strains, locus YLR262C, strain YPT6, hits give low values 0.946 | S. cerevisiae deletion strains, locus YLR268W, strain sec22, hits give low values 0.984 | S. cerevisiae deletion strains, locus YLR320W, strain mms22, hits give low values 1 | S. cerevisiae deletion strains, locus YLR330W, strain CHS5, hits give low values 1.01 | S. cerevisiae deletion strains, locus YLR342W, strain FKS1 (second series), hits give low values 1.01 | S. cerevisiae deletion strains, locus YLR342W, strain FKS1, hits give low values 1.01 | S. cerevisiae deletion strains, locus YLR357W, strain rsc2, hits give low values 1.02 | S. cerevisiae deletion strains, locus YLR370C, strain arc18, hits give low values 1.01 | S. cerevisiae deletion strains, locus YLR371W, strain rom2, hits give low values 1.01 | S. cerevisiae deletion strains, locus YLR384C, strain iki3, hits give low values 0.998 | S. cerevisiae deletion strains, locus YLR418C, strain cdc73, hits give low values 0.967 | S. cerevisiae deletion strains, locus YML016C, strain PPZ1, hits give low values 1 | S. cerevisiae deletion strains, locus YML032C, strain rad52, hits give low values 1.02 | S. cerevisiae deletion strains, locus YML120C, strain ndi1, hits give low values 1.01 | S. cerevisiae deletion strains, locus YML124C, strain tub3, hits give low values 1 | S. cerevisiae deletion strains, locus YMR058W, strain fet3, hits give low values 1.02 | S. cerevisiae deletion strains, locus YMR078C, strain ctf18, hits give low values 0.999 | S. cerevisiae deletion strains, locus YMR125W, strain sto1, hits give low values 1.01 | S. cerevisiae deletion strains, locus YMR129W, hits give low values 0.999 | S. cerevisiae deletion strains, locus YMR205C, strain PFK2, hits give low values 0.991 | S. cerevisiae deletion strains, locus YMR223W, strain ubp8, hits give low values 1.01 | S. cerevisiae deletion strains, locus YMR231W, strain pep5, hits give low values 1.01 | S. cerevisiae deletion strains, locus YMR263W, strain SAP30, hits give low values 1.01 and 0.981 | S. cerevisiae deletion strains, locus YMR307W, strain GAS1, hits give low values 0.931 | S. cerevisiae deletion strains, locus YNL067W, strain RPL9B, hits give low values 0.996 | S. cerevisiae deletion strains, locus YNL071W, strain lat1, hits give low values 1.01 | S. cerevisiae deletion strains, locus YNL128W, strain TEP1, hits give low values 0.994 and 1.01 | S. cerevisiae deletion strains, locus YNL153C, strain GIM3, hits give low values 0.999 and 0.961 | S. cerevisiae deletion strains, locus YNL209W, strain ssb2, hits give low values 1.01 | S. cerevisiae deletion strains, locus YNL224C, strain SQS1, hits give low values 0.979 | S. cerevisiae deletion strains, locus YNL233W, strain BNI4, hits give low values 0.995 | S. cerevisiae deletion strains, locus YNL248C, strain rpa49, hits give low values 1.01 | S. cerevisiae deletion strains, locus YNL250W, strain rad50, hits give low values 1.01 | S. cerevisiae deletion strains, locus YNL271C, strain bni1, hits give low values 1.01 | S. cerevisiae deletion strains, locus YNL298W, strain CLA4, hits give low values 1.02 | S. cerevisiae deletion strains, locus YNL307C, strain MCK1, hits give low values 1.01 | S. cerevisiae deletion strains, locus YNL322C, strain KRE1 (second series), hits give low values 1.01 | S. cerevisiae deletion strains, locus YNL322C, strain KRE1, hits give low values 1 and 0.995 | S. cerevisiae deletion strains, locus YNR049C, strain mso1, hits give low values 1.01 | S. cerevisiae deletion strains, locus YNR052C, strain pop2, hits give low values 1.01 | S. cerevisiae deletion strains, locus YOL006C, strain TOP1, hits give low values 1.01 | S. cerevisiae deletion strains, locus YOL012C, strain htz1 0.79 | S. cerevisiae deletion strains, locus YOL147C, strain pex11, hits give low values 1.01 | S. cerevisiae deletion strains, locus YOR001W, strain rrp6, hits give low values 1.03 | S. cerevisiae deletion strains, locus YOR061W, strain CKA2, hits give low values 0.988 | S. cerevisiae deletion strains, locus YOR069W, strain VPS5, hits give low values 0.997 | S. cerevisiae deletion strains, locus YOR070C, strain gyp1, hits give low values 1.01 | S. cerevisiae deletion strains, locus YOR080W, strain dia2, hits give low values 1.01 | S. cerevisiae deletion strains, locus YOR083W, strain WHI5, hits give low values 1 | S. cerevisiae deletion strains, locus YOR106W, strain vam3, hits give low values 1.01 | S. cerevisiae deletion strains, locus YOR136W, strain idh2, hits give low values 1.02 | S. cerevisiae deletion strains, locus YOR144C, strain elg1, hits give low values 1 | S. cerevisiae deletion strains, locus YOR184W, strain ser1, hits give low values 1.01 | S. cerevisiae deletion strains, locus YOR265W, strain rbl2, hits give low values 1 | S. cerevisiae deletion strains, locus YOR270C, strain vph1, hits give low values 1.03 | S. cerevisiae deletion strains, locus YOR290C, strain snf2, hits give low values 1.01 | S. cerevisiae deletion strains, locus YOR316C, strain cot1, hits give low values 1 | S. cerevisiae deletion strains, locus YPL051W, strain arl3, hits give low values 1 | S. cerevisiae deletion strains, locus YPL055C, strain LGE1, hits give low values 0.95 and 1 | S. cerevisiae deletion strains, locus YPL078C, strain atp4, hits give low values 1.03 | S. cerevisiae deletion strains, locus YPL106C, strain sse1, hits give low values 1.04 | S. cerevisiae deletion strains, locus YPL240C, strain hsp82, hits give low values 1.01 | S. cerevisiae deletion strains, locus YPL241C, strain CIN2, hits give low values 0.977 | S. cerevisiae deletion strains, locus YPR119W, strain clb2, hits give low values 1 | S. cerevisiae deletion strains, locus YPR141C, strain kar3, hits give low values 1 | S. cerevisiae deletion strains, locus YPR163C, strain tif3, hits give low values 1.01 | S. cerevisiae deletion strains, locus YPR167C, strain met16, hits give low values 0.998 | S. cerevisiae deletion strains, strain wtn01, hits give low values 0.987 | S. cerevisiae strains, strain wild type, hits give low values 0.982

— PubChem BioAssay AID1159580 (chemical genetic matrix, 2015)
